The target in assay [1] is Cellular tumor antigen p53 (Homo sapiens) (UniProt P04637). The experiment in a line: Primary qHTS for small molecule compounds that upregulate eGFP-tagged delta133p53alpha (in N-terminal) cells. (AID 2060322).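 For activation: cells pre-induced with doxycycline then dosed without doxycycline; series mostly up to about 56 µM; 0% = DMSO vehicle and 100% = reference activator.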 Note: nearly all actives have a fitted effect of over 75% in size. Note: potency is the fitted concentration of half-maximal effect. As to conditions: NCI-H358 eGFP-delta133p53alpha fluorescence, 24 h; activation: active compounds read high. The essentials: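 NCI-H358 cells pre-induced 24 h with 10 ng/ml doxycycline for eGFP-delta133p53alpha, plated dox-free and exposed 24 h at 37C to titrated compounds. Fixed, Hoechst-stained; gated GFP peak intensity by laser scanning cytometry, normalized to DMSO (0%) and 57.5 uM 5-azacytidine (100%).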
Sequence of Cellular tumor antigen p53 (Homo sapiens) (P04637 whole entry, looked up): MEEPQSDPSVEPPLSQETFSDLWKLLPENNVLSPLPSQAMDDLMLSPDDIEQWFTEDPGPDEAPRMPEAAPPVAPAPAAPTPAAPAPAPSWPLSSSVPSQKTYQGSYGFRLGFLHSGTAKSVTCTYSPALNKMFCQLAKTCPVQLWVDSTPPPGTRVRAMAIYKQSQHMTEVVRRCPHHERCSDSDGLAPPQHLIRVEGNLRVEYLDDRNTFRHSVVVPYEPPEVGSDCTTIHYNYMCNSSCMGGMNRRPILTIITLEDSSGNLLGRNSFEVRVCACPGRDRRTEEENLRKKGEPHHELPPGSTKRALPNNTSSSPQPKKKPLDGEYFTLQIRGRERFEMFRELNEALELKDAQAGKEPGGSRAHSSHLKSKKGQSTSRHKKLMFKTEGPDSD

The target is the same in assay [2]. The experiment in a line: Primary qHTS for small molecule compounds that upregulate eGFP-tagged delta133p53alpha (in C-terminal) cells. (AID 2060324). Note: potency is the fitted concentration of half-maximal effect. The method in brief:
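Readout: filtered GFP peak intensity of gated cells (laser scanning cytometer), normalized plate-wise to intraplate controls, DMSO wells = 0% activity. Cells: NCI-H358 D133p53a-eGFP, dox 100 ng/ml 24 h beforehand, then compound 24 h, 37 °C.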
(In general: Quantitative high-throughput screening tests each substance at several concentrations.)

Assay [3] addresses Aldehyde dehydrogenase, mitochondrial (Homo sapiens) (UniProt P05091). Nature of the assay: qHTS for Inhibitors of the Aldehyde Dehydrogenase Family (ALDH2) Validation screens (AID 2061302; active = well fitted inhibition curve with a large enough effect; title and protocol of this record describe different tests; note: potency is the fitted concentration of half-maximal effect).
Assay [4] deals with Retinaldehyde dehydrogenase 3 (Homo sapiens) (UniProt P47895). The experiment in a line: qHTS for Inhibitors of the Aldehyde Dehydrogenase Family (ALDH1A3) Validation screen (AID 2061312). Note: % is set by controls: 0 for no effect and ±100 for the full control effect; nearly all actives have a fitted effect of over 45% in size.
Assay [5] in a line: BET inhibitor-based combinations targeting novel dependencies in MECOM-rearranged (r) AML: SET-2 cell line (AID 2202231).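 For viability: plate controls were DMSO treated cells for no effect and wells without cells for full effect.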 Note: nearly all actives have a fitted effect of over 35% in size. Note: potency is the fitted concentration of half-maximal effect. As to conditions: SET-2 AML cells viability, CellTiter-Glo luminescence, 48 h; viability: active compounds read low, concentration not given here. The essentials: (§1)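 Viability of cells (500 per well) is scored by luminescent CellTiter-Glo at 48 hr post-dosing. Eleven-point titrations are normalized to DMSO and empty controls and reduced to AUC values.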
(In ATP-based viability assays light output follows the ATP content of the culture.)

Assay [6] is described as follows: BET inhibitor-based combinations targeting novel dependencies in MECOM-rearranged (r) AML: OCI-AML3 cell line (AID 2202232). Note: nearly all actives have a fitted effect of over 35% in size. Note: potency is the fitted concentration of half-maximal effect. The following applies: Potency: OCI-AML3 viability. The method in brief: as §1
Assay [7] is described as follows: BET inhibitor-based combinations targeting novel dependencies in MECOM-rearranged (r) AML: MV-4-11 cell line (AID 2202233). Note: nearly all actives have a fitted effect of over 45% in size. Note: potency is the fitted concentration of half-maximal effect. The method in brief: (§2)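 Using pin-tool transfer, drugs were added in 11 doses to cells (500/well), incubated 48 hr, and assessed with CellTiter-Glo. Z-AUC is a mean-centring transformation applied separately to each screened line.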
Assay [8] is described as follows: BET inhibitor-based combinations targeting novel dependencies in MECOM-rearranged (r) AML: HNT-34 cell line (AID 2202234). Note: nearly all actives have a fitted effect of over 35% in size. Note: potency is the fitted concentration of half-maximal effect. The method in brief: as §2
The nature of assay [9]: BET inhibitor-based combinations targeting novel dependencies in MECOM-rearranged (r) AML: UCSD-AML1 cell line (AID 2202235). Note: nearly all actives have a fitted effect of over 40% in size. Note: potency is the fitted concentration of half-maximal effect. The method in brief:
as §2

Assay [10] is described as follows: BET inhibitor-based combinations targeting novel dependencies in MECOM-rearranged (r) AML: AML-191 cell line (AID 2202236; note: nearly all actives have a fitted effect of over 35% in size; note: potency is the fitted concentration of half-maximal effect). The essentials:
as §1

The nature of assay [11]: BET inhibitor-based combinations targeting novel dependencies in MECOM-rearranged (r) AML: AML-194 cell line (AID 2202237; note: nearly all actives have a fitted effect of over 40% in size; note: potency is the fitted concentration of half-maximal effect). The method in brief:
as §1

The target in assay [12] is Aldehyde dehydrogenase, mitochondrial (Homo sapiens) (UniProt P05091). Nature of the assay: qHTS for Inhibitors of the Aldehyde Dehydrogenase Family (ALDH2) Confirmatory screens (AID 2061303; active = well fitted inhibition curve with a large enough effect; title and protocol of this record describe different tests; note: % is set by controls: 0 for no effect and ±100 for the full control effect; nearly all actives have a fitted effect of over 45% in size).
Assay [13] is described as follows: qHTS for Inhibitors of the Aldehyde Dehydrogenase Family (ALDH1A2, ALDH1A3, ALDH2, ALDH3A1) (AID 2061307). Note: % is set by controls: 0 for no effect and ±100 for the full control effect; nearly all actives have a fitted effect of over 50% in size.
Assay [14] concerns the target Retinaldehyde dehydrogenase 3 (Homo sapiens) (UniProt P47895). The experiment in a line: qHTS for Inhibitors of the Aldehyde Dehydrogenase Family (ALDH1A3) Confirmatory screens (AID 2061311). Note: nearly all actives have a fitted effect of over 60% in size.
For assay [15], the target named is Aldehyde dehydrogenase 1A1 (Homo sapiens) (UniProt P00352). Nature of the assay: qHTS for Inhibitors of the Aldehyde Dehydrogenase Family (ALDH1A1) Confirmatory screens (AID 2061316). Note: nearly all actives have a fitted effect of over 65% in size.

From PubChem BioAssay (NCATS) come the findings set out here.

Values joined by “and” are separate entries in the source; they are usually repeats but may differ in a detail not shown here. Equal values may be shown once. Inconclusive results are not listed. Where a structure was tested more than once in an assay, its records may differ in their call. Values without a mark were called inactive. Active and inactive are the calls of the source. Unless noted, calls come from the whole dose curve; as a rule, active = well fitted curve in the direction sought with a large enough effect; inconclusive = small, poorly fitted or top-dose-only effect, or another doubt; inactive = no such curve, though single readings can be large; an effect the other way counts as inactive or inconclusive.

As to `O=C1OC2(c3ccccc31)c1cc(I)c(O)c(I)c1Oc1c2cc(I)c(O)c1I`, the activation in assay [1] was -36.8%.

In the case of `NC(=O)NO`, the Potency in assay [1] was 30.6 µM (active). The activation in assay [1] was -16.4% and -32.9%. Besides, the Potency result in [2], in assay [3], in [4], in assay [6], in [7] and in [8] was “inactive” throughout. The Potency result in assay [9], in [10] and in assay [11] was “inactive” in each case. The viability in [5] is 114%.

With `CC(C)COCC(CN(Cc1ccccc1)c1ccccc1)N1CCCC1` (centres undefined), the Potency in assay [1] was 34.7 µM (active); in assay [5], 23.5 µM (active); in assay [6], 18.6 µM (active); in assay [8] it was 16.6 µM (active); in assay [9], 20.9 µM (active); in [10] it was 20.9 µM (active). In [11], the Potency was 23.5 µM (active). The activation in [1] is -16.2%. Besides, the Potency entry in assay [2], in assay [3] and in [4] was “inactive” each time.

On to `Cc1c(I)c(=O)n(-c2ccccc2)n1C`, for which, in [1], the activation is -10.7%.

Take `CCCCCCCCCCCCOCCOCCOCCOCCOCCOCCOCCOCCOCCO`: the activation in assay [1] is 6.21%.

For the molecule `CCN(CC)CCOc1ccc(Nc2ncc3cc(-c4c(Cl)cccc4Cl)c(=O)n(C)c3n2)cc1`, the Potency in [1] was 5.44 µM (active); in assay [2], 26.9 µM (active); in assay [5], 3.72 µM (active); in assay [6], 2.63 µM (active); in assay [7], 0.59 µM (active); in assay [8], 0.0295 µM (active). For the same molecule, the Potency was 2.95 µM (active) in [9], 2.35 µM (active) in [10] and 2.95 µM (active) in assay [11]. Further, the activation in assay [1] was -1.41%. Further, the Potency entry in assay [3], in assay [12], in [13], in assay [14] and in assay [15] was “inactive” throughout.

In the case of `CC(O)CN(CCN(CC(C)O)CC(C)O)CC(C)O` (centres undefined), the activation in [1] was 22%.

With `Oc1ccc(-c2nc(-c3ccc(F)cc3)c(-c3ccncc3)[nH]2)cc1`, the results for the Potency in assay [1] and in assay [7] were 38.5 µM (active) and 18.6 µM (active), respectively. In addition, the activation in [1] is 9.98% and -12.3%. For the same molecule, the Potency entry in assay [2], in assay [3] and in assay [4] was “inactive” each time.

On to `C#C[C@]1(O)CC[C@H]2[C@H]3CCc4cc(OC)ccc4[C@H]3CC[C@@]21C`, for which, in [1], the activation is -30%.

For `CCC(=O)Oc1ccc2c(c1)CC[C@@H]1[C@@H]2CC[C@@]2(C)[C@H]1C[C@@H](OC(=O)CC)[C@@H]2OC(=O)CC`, the activation in [1] was -8.47%.

For the molecule `CC[C@H]1CN2CCc3cc(OC)c(OC)cc3[C@@H]2C[C@@H]1C[C@H]1NCCc2cc(OC)c(OC)cc21`, the Potency in assay [1] is 0.617 µM (active); in [2] it was 0.151 µM (active); in [5], 0.372 µM (active); in [7], 0.235 µM (active); in assay [9], 0.372 µM (active); in assay [10] it was 0.417 µM (active). For the same molecule, the Potency in assay [11] was 0.372 µM (active). Moreover, in assay [1], the activation is 20.5%. In addition, the Potency entry in assay [3] and in assay [4] was “inactive” in each case.

With `COC(=O)N/N=C/c1c[n+]([O-])c2ccccc2[n+]1[O-]`, the activation in [1] was -30.1%.

With `NC(=O)C(c1ccccc1)(c1ccccc1)[C@@H]1CCN(CCc2ccc3c(c2)CCO3)C1`, the Potency in assay [1] is 19.5 µM (active).

Turning to `COc1cc2nc(-c3cc(F)ccc3O)nc(N[C@@H]3CNC[C@@H]3C(C)(C)O)c2cc1OC`, in assay [1], the Potency is 34.3 µM (active).

Consider `Nc1ncnc2c1ncn2[C@@H]1O[C@H](COP(=O)(O)O)[C@@H](O)[C@H]1O`, for which, in assay [1], the activation was 5.08%.

With `Cc1cccc(C)c1NC(=O)c1ccc(N)cc1`, the activation in [1] is -2.82%.

`O=C(c1ccc(F)c(F)c1Nc1ccc(I)cc1F)N1CC(O)([C@H]2CCCCN2)C1`: the activation in assay [1] is 17.1%.

With `CN1C[C@H](C(=O)N[C@]2(C)O[C@@]3(O)[C@@H]4CCCN4C(=O)[C@H](Cc4ccccc4)N3C2=O)C[C@@H]2c3cccc4[nH]cc(c34)C[C@H]21`, in assay [1], the Potency was 24.6 µM (active) and the activation is 7.67%. In addition, the Potency entry in [3] is “inactive”.

`O=C(NCc1ccccc1)[C@H](Cc1ccccc1)NC(=O)[C@@H]1O[C@@H]1C(=O)NCCc1ccc(O)cc1`: the activation in assay [1] is 16.6%.

Take `C[C@@H](c1ncncc1F)C(O)(Cn1cncn1)c1ccc(F)cc1F` (some centres undefined): the activation in [1] was -2.82%.

In the case of `CCc1cc(C(C)=NOCc2ccc(C3CCCCC3)c(C(F)(F)F)c2)ccc1CN1CC(C(=O)O)C1`, the activation in assay [1] was 10.9%.

For the molecule `CCOC(=O)Nc1ccc(NCc2ccc(F)cc2)nc1N`, the Potency in assay [1] is 2.19 µM (active); in assay [2] it was 13.5 µM (active); in assay [3], 5.01 µM (active). Moreover, the activation in [1] is -4.52% and 42.2%. Moreover, the viability in assay [5] is 107%. Further, the Potency entry in [8], in assay [9] and in assay [10] was “inactive” in each case.

For `COC(=O)c1c(Cl)c(Cl)c(C(=O)OC)c(Cl)c1Cl`, in assay [1], the activation was -11.7%.

Consider `OC1(c2ccccc2)CCNCC1`, for which, in assay [1], the activation was 0.565%.

With `COc1cc2c3cc1Oc1cc(ccc1O)C[C@@H]1c4c(cc(OC)c(O)c4Oc4ccc(cc4)C[C@@H]3N(C)CC2)CC[N+]1(C)C`, the activation in assay [1] is 19.8%.

In the case of `CN=C(NC#N)Nc1ccc(C2=NNC(=O)CC2C)cc1` (centres undefined), the activation in [1] was 6.69%.

The term viability denotes a read-out of living cells in per cent, often relative to untreated cells.
